The source of these data is PubChem BioAssay AID652067 (The Scripps Research Institute Molecular Screening Center, 2013).

Among all 370,000 compounds or so, about 5,400 (1.5%) were called active. The sample as a whole holds a higher share of actives than the screen did. A number with no mark means an inactive call.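 The calls were made as follows: active = activation above the mean of all tested compounds plus 3 SD (cut at about 5.5% in these data); inactive = the rest.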

The test system of this assay is DAF-12 nuclear receptor (Haemonchus contortus). Put plainly: hcDAF-12 driven luciferase reporter activation – cell-based, luminescence, HEK293, lit1-tk-luc reporter, primary screen (AID 652067).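 Also: 100% = response to 3 µM Δ7-dafachronic acid high control.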 To be noted: HEK293 hcDAF-12 lit1-tk-luc reporter, at 6.8 µM, active compounds read high, 0% DMSO, 100% Δ7-dafachronic acid. (Reporter assays use an easily measured gene product as a stand-in for the process of interest.)
In the case of `COc1ccc(/C=C2\CC3(OC(C)=O)CCCN2C3)cc1` (centres undefined), the activation was -3.46%.

As for `O=C(NCc1ccccc1)[C@H]1CCCN1C(=O)[C@@H]1CCCN1C(=O)c1ccc(Cl)cc1Cl`, the activation is -1.62%. The result for `CN1C[C@]2(C=C3CCCCC3n3c(=O)n(-c4ccccc4)c(=O)n32)N=C1NC(=O)c1ccccc1` (some centres undefined) reads -1.23%; that for `C[C@H](NC(=O)c1ccccc1)C(=O)OCC(=O)c1c[nH]c2ccccc12`, 4.62%; that for `Cc1cccc(-c2nc3ccccc3c(=O)n2NC(=O)Cc2ccc(Cl)cc2)c1`, 6.73% (active). Next, `Cc1ccc(N)cc1CN1CCN(c2ncc(Cc3ccccc3)cn2)CC1`: -1.34%; `O=C(NCC1COc2ccccc2O1)c1ccc(NC(=O)c2cc(F)ccc2F)cc1` (centres undefined): -4.01%. The result for `N/C(Cc1ccc([N+](=O)[O-])cc1)=N\OC(=O)COc1ccc2ccccc2c1` reads -2.58%; that for `COC(=O)C1=C(C)N(Cc2ccccc2C(F)(F)F)C(=NCc2ccc(OC)cc2)NC1c1cccc(C(F)(F)F)c1` (centres undefined), 0.01%. For `COc1ccc2c(C(C)c3ccc(N)cc3)cn(C)c2c1` (centres undefined), the activation was -0.33%. The result for `Cc1c2cnn(CC(=O)NCCCN3CC(C)CC(C)C3)c(=O)c2c(C)n1Cc1ccc(Cl)cc1` (centres undefined) reads -1.23%; that for `CCOC(=O)[C@@]12CCC3=C1N(CCC3)C(=O)[C@H](CC(=O)N1CCN(C(=O)c3ccco3)CC1)C2`, 0.92%; that for `Clc1ccc(Nc2ccc3ccccc3n2)cc1`, 17.1% (active). Next, `Cc1ccc(-n2c(SCC(=O)Nc3cccc4ccccc34)nnc2-c2ccccn2)cc1`: 0.59%; `C=CC1=CCN(S(=O)(=O)C(C)(C)C)[C@@H]1CCO`: -0.05%; `CCC(C)(C)C1CCC(=NNC(=O)c2ccc(Br)o2)CC1` (centres undefined): 4.11%.

As for `Nc1ccc2c(c1)C(O)c1ccc(Cl)cc1-2` (centres undefined), the activation is 0.07%. The result for `Cc1cc(C)c2nc(N3CCC(C(=O)NCCN4CCOCC4)CC3)sc2c1` reads 1.35%; that for `C=CS(=O)(=O)N(Cc1nnn(Cc2ccccc2)c1Br)[C@H](C(=O)OC)C(C)C`, -3.12%. Consider `COc1ccc(CNS(=O)(=O)c2cc(Br)ccc2Br)cc1`, for which the activation was -0.97%. The result for `COc1ccccc1NC(=O)c1cc(Cl)nnc1Cl` reads 1.71%; that for `CC(Sc1nnc(CNC(=O)c2ccccc2F)n1C)C(=O)Nc1nccs1` (centres undefined), -0.26%; that for `O=C1c2ccccc2C(c2nc3ccccc3[nH]2)N1c1ccccc1` (centres undefined), -0.51%. The result for `CN(CC(=O)Nc1ccc(Cl)cc1)C(=O)CNC(=O)c1ccc2ccccc2c1` reads 6.25% (active). The result for `O=C(Nc1ccccc1C(F)(F)F)c1cc(-c2ccc(O)cc2)on1` reads -0.51%.

In the case of `O=C(Nc1cc(F)cc(F)c1)OC1CCC12CCC(c1ccccc1)CC2` (centres undefined), the activation was 1.63%.

In the case of `COC(=O)C1CN(CC(C)C)CCS(=O)(=O)N1Cc1ccc(C)cc1` (centres undefined), the activation is -1.58%.

Take `COc1cccc(CNC(=O)[C@H]2CCCN2C(=O)[C@H]2CCCN2C(=O)c2ccc(F)cc2)c1`: the activation is 2.09%. Next, `CCCCN(CC)C(=O)c1ccccc1Oc1ccccc1`: -2.5%. `FC(F)(F)c1nc(-c2ccccc2)ncc1-c1nnnn1-c1ccccc1`: the activation is -4.23%.

`Cn1ncc([N+](=O)[O-])c1C(=O)Nc1cc(Cl)ccc1Cl`: the activation is -1.09%. Next, `CN(C(=O)COC(=O)c1cc(-c2ccco2)nc2ccccc12)C1CCS(=O)(=O)C1` (centres undefined): 1.58%; `Cc1ccc(OCc2nnc(SC/C=C/c3ccccc3)n2Cc2ccco2)cc1`: -1.14%. The result for `CCC1CCc2c(sc(NC(C)=O)c2C#N)C1` (centres undefined) reads -0.54%. The result for `CC1CC(C)CN(CCCNC(=O)Cn2ncc3c([nH]c4ccccc43)c2=O)C1` (centres undefined) reads 6.07% (active); that for `CN(Cc1ccccc1)C(=O)COC(=O)/C=C/c1ccc2c(c1)OCO2`, -1.03%.

In the case of `COc1ccc2c(c1)N(C)/C(=C1/SC(=S)N(NC(C)=O)C1=O)S2`, the activation is -1.24%. The result for `O=C(Nc1cccc(F)c1)c1cc(-c2ccco2)nc2ccccc12` reads 5.67% (active); that for `CC(C)CC(=O)NC(=S)NNC(=O)c1cccc([N+](=O)[O-])c1`, 1.89%.

Turning to `CCOCCCNC(=O)C(NC(=O)Cc1c[nH]c2ccccc12)c1ccc(OC)cc1` (centres undefined), the activation is 5.82% (active).

Consider `Cn1c(-c2ccco2)nc2cc3ccccc3cc21`, for which the activation was 17.4% (active).

Regarding `Cc1ccc(C2=CCN(C)C(=O)N2c2ccc(Cl)cc2)cc1`, the activation is -0.28%. In the case of `O=C(NNC(=O)c1cc(S(=O)(=O)N2CCCCC2)ccc1Cl)c1ccccc1O`, the activation was 1.49%. The result for `Fc1ccccc1-c1cc2cc3c(cc2cn1)OCO3` reads 5.75% (active); that for `O=C(Cc1ccccc1)Nc1ccc(C(=O)Nc2ccccc2C(=O)O)cc1`, 0.4%. On to `CN(CC(=O)Nc1ccc(Cl)cc1)C(=O)c1ccc(COc2ccccc2)cc1`, for which the activation is -1.47%. The result for `C#CCOc1ccccc1/C=C1/C(=O)ON=C1C` reads 6.39% (active). The result for `O=C(c1ccc2c(c1)N(Cc1ccc(F)cc1)C(=O)c1ccccc1S2(=O)=O)N1CCN(c2ccccn2)CC1` reads -2.49%; that for `CCCCC(=O)N[C@@H]1CC[C@@]23CCCN2C(=O)CCC[C@H]3[C@H]1C`, 0.2%.

Consider `Cc1ccc(C)c(NC(=O)COC(=O)Cn2c(C)csc2=O)c1`, for which the activation was -0.15%. Next, `COC(=O)c1c(-c2ccc(OC)cc2)c2c(c3c4cc(OC)ccc4n(S(=O)(=O)c4ccc(F)cc4)c13)C(=O)N(C)C2`: -2.09%; `COc1cc(Cl)ccc1OCc1cc(C(=O)N2CC[C@@H]3CCCC[C@H]3C2)no1`: 1.66%. Next, `COC(=O)[C@@]12CCCCC=C1N(CCc1ccc(Cl)cc1)C(=O)[C@H]2CC(=O)NCc1ccc(OC)c(OC)c1`: -2.23%; `Cc1nn(CCOc2ccccc2)c(=O)n1-c1ccccc1F`: 6.6% (active). The result for `Cc1nc(N2CCCCC2)sc1C=O` reads -0.55%; that for `Cn1c(SCC(=O)c2ccccc2)ncc(C(=O)Nc2ccc(F)cc2)c1=O`, 0.15%.

Turning to `O=S1(=O)c2ccc(Br)cc2OC[C@@H](Cc2ccccc2)N1Cc1cn(Cc2ccco2)nn1`, the activation is -3.82%.

In the case of `CS(=O)(=O)N(CC(=O)Nc1ccc(F)cc1F)c1cccc([N+](=O)[O-])c1`, the activation was -0.66%. The result for `CC(=O)OCC(C)n1c(=O)c2ccccc2n1C(C)=O` (centres undefined) reads -0.22%; that for `Cc1ccnc(NC(=O)C(C)N2C(=O)c3ccccc3C2=O)c1` (centres undefined), -0.09%.

Turning to `CCOC(=O)N1CCN(C(=O)C[C@@H]2C(=O)N(CCc3ccc(Cl)cc3)C3=CCCC[C@]32C(=O)OCC)CC1`, the activation was -4.47%. With `Cc1[nH]c2ccccc2c1-c1ccc(Cl)nn1`, the activation is -0.07%. The result for `N#Cc1ccc(N2Cc3ccccc3/C2=N/C(=O)Nc2ccc(Cl)cc2)cc1` reads -0.08%; that for `Cc1ccc(Cn2cc(CN3[C@@H](CC(C)C)COc4ccc(Cl)cc4S3(=O)=O)nn2)cc1`, -0.25%. The result for `Nc1ccc(C(=O)Nc2ccccc2N)cc1` reads 10.3% (active); that for `CCCCCCN1CCS(=O)(=O)N(Cc2ccc(C(F)(F)F)cc2)C(C(=O)OC)C1` (centres undefined), -2.04%. On to `O=C(NS(=O)(=O)c1cccs1)[C@H]1O[C@@H](n2ccc(=O)[nH]c2=O)[C@H](O)[C@@H]1O`, for which the activation was 1.29%. The result for `OC(c1ccccc1)c1nc(-c2cnc3ccccc3c2)cs1` (centres undefined) reads 7.43% (active); that for `N/C(=N\OC(=O)CCC1CCCCC1)c1ccccn1`, 4.24%. Next, `CSCC[C@H](NC(=O)OC(C)(C)C)C(=O)N/N=C/c1cc2ccc(C)cc2nc1Cl`: -0.35%; `O=C(NC(Cc1ccccc1)C(=O)O)/C(=C\c1ccccc1)NC(=O)c1ccco1` (centres undefined): -0.54%; `COC(=O)[C@]1(Cc2ccccc2)NC=C(C(=O)c2ccccc2)[C@@H]1c1cccc(OC)c1`: -0.48%. Next, `c1ccc2[nH]c(-c3nc4ccccc4[nH]3)nc2c1`: 11.1% (active); `O=C(c1cc(COc2ccc(F)cc2F)on1)N1CCOCC1`: 1.67%; `CNc1ccc([N+](=O)[O-])cc1C(=O)O`: -0.16%. Take `COc1ccc2nc(SCc3ccccc3)nc(C)c2c1`: the activation is 7.19% (active). Next, `Cc1ccc(NC(=O)Nc2cc(C)nn2-c2ccccc2)cc1`: -0.41%; `CCOc1ccc(C2c3[nH]c4ccccc4c3CCN2Cc2cccn2-c2ncccn2)cc1` (centres undefined): 1.92%. With `CS(=O)(=O)N(Cc1ccccc1Cl)c1ccc(C(=O)NCc2cccnc2)cc1`, the activation was -2.13%.

Take `O=C1C(=O)N(Cc2ccc(-c3ccsc3)cc2)c2ccc(OC(F)(F)F)cc21`: the activation was 1.15%. The result for `Cc1ccc(S(=O)(=O)Nc2nc3ccccc3nc2N2CCc3ccccc3C2)cc1` reads 6.92% (active); that for `Cc1ccccc1C(=O)Nc1ccccc1Sc1ccccc1`, -0.9%; that for `FC(F)(F)Oc1ccc(-c2cn3cccnc3n2)cc1`, 0.45%.

Turning to `COc1cc(OC)cc(-c2nc3ccccc3c(=O)n2NC(=O)c2cccnc2Cl)c1`, the activation was -1.71%. For `COc1cccc(OC)c1C(=O)N1CCN(Cc2cccnc2)CC1`, the activation is -1.19%.

In the case of `CCOc1ccc(C2c3[nH]c4ccccc4c3CCN2Cc2cn(CC)nc2C)cc1` (centres undefined), the activation was 6.76% (active).

For `CC(C)c1cccc(-c2csc(C(O)c3ccccc3)n2)c1` (centres undefined), the activation was 1%. The result for `CCCCN1CCN(C(=O)c2ccc3c(c2)NC(=O)C(C)(C)O3)CC1` reads 0.06%; that for `Clc1ccc(C(Cn2ccnc2)OCc2ccsc2Cl)c(Cl)c1` (centres undefined), -3.27%.
